Here are results for 34 compounds from PubChem BioAssay (Tox21).

A number with no mark means an inactive call. Records with an inconclusive call do not appear. Activity calls are given as the source filed them. Unless noted, calls come from the whole dose curve.

Experiment [1] in a line: qHTS assay to identify small molecule agonists of the sonic hedgehog signaling (Shh) pathway (AID 1259368).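 Note: NIH/3T3-derived 3T3Gli1-Luc cells carrying a stable Gli1-driven firefly luciferase reporter; series mostly up to about 92 µM; nearly all actives have a fitted effect of over 15% in size.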 In short, it runs like this: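 Quantitative high-throughput format using a Gli1-driven firefly luciferase reporter line derived from NIH/3T3 cells. After a 24 hr compound treatment at 37 C and 5% CO2, luminescence reported Gli1 response element activity.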
(In general: In qHTS, concentration-response curves come from the screen itself.)

The nature of experiment [2]: qHTS assay to identify small molecule antagonists of the sonic hedgehog signaling (Shh) pathway (AID 1259369). Note: nearly all actives have a fitted effect of over 45% in size. Note: potency is the fitted concentration of half-maximal effect. In short, it runs like this: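 Stable Gli1-Luc reporter NIH/3T3 clone; quantitative HTS in stimulated mode with conditioned medium. Luminescence measured after 24hr compound treatment at 37 C.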
Experiment [3] is described as follows: qHTS assay to identify small molecule agonists of the androgen receptor (AR) signaling pathway in the presence of an antagonist - cell viability counter screen (AID 1259379; active = well fitted curve in the direction sought with a large enough effect in the repeat runs; an effect the other way counts as inactive or inconclusive; note: nearly all actives have a fitted effect of over 25% in size; note: potency is the fitted concentration of half-maximal effect). A digest of the protocol:
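Nilutamide-containing (3.0uM final) MDA-kb2 cultures, 3,000 cells/well, were treated with compounds across 15 concentrations. After 16 hr at 37C with no CO2, cell viability was determined by CellTiter-Fluor fluorescence in the luciferase assay wells.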

Experiment [4] can be described thus: qHTS assay to identify small molecule antagonists of the estrogen receptor beta (ER-beta) signaling pathway - cell viability counter screen (AID 1259382; active = well fitted curve in the direction sought with a large enough effect in the repeat runs; an effect the other way counts as inactive or inconclusive; note: nearly all actives have a fitted effect of over 55% in size; note: potency is the fitted concentration of half-maximal effect). A digest of the protocol:
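Viability is scored by CellTiter-Glo luminescence (30 min, room temperature) in ER-beta-UAS-bla HEK293T wells already read for reporter fluorescence. Compound exposure lasts 16 hr at 37C alongside 1nM 17-beta-estradiol in charcoal-stripped serum medium.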

For experiment [5], the target named is Estrogen receptor (Homo sapiens) (UniProt P03372). Description: qHTS assay to identify small molecule agonists of the estrogen receptor alpha (ER-alpha) signaling pathway in the presence of an antagonist (AID 1259383). Note: top concentration of the series differs between compounds; nearly all actives have a fitted effect of over 15% in size. A digest of the protocol: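 Readout was ERE-driven luciferase luminescence in VM7Luc4E2 cells, which express full-length ER-alpha endogenously. Compounds were tested at 15 concentrations for 22hr alongside 10.0nM ICI-182,780 (final concentration).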
Sequence of Estrogen receptor (Homo sapiens) (P03372 whole entry, looked up): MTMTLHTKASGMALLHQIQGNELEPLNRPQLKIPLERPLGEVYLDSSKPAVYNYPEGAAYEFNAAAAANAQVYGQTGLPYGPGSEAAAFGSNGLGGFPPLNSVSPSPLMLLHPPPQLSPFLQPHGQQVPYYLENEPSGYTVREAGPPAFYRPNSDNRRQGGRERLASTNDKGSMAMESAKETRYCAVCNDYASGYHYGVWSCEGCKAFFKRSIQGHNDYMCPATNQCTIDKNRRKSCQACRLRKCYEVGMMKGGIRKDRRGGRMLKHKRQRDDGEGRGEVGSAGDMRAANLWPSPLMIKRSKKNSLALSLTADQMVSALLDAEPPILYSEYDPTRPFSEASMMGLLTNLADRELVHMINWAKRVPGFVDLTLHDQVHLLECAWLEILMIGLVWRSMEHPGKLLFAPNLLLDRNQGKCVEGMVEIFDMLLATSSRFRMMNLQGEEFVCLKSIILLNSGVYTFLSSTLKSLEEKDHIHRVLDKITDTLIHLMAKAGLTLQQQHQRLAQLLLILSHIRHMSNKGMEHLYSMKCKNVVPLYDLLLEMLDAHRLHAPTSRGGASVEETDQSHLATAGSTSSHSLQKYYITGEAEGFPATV

Experiment [6] in a line: qHTS assay to identify small molecule agonists or antagonists of the thyroid stimulating hormone receptor (TSHR) signaling pathway - wild type cell line counter screen (AID 1259384). In short, it runs like this:
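Counter screen in untransfected Hek293: compounds (15-point titration, triplicate) plus phosphodiesterase inhibitor Ro20-1724 added after 18 h plating; 30 min RT. Intracellular cAMP via competitive d2/cryptate immunoassay, 1 h incubation.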

Experiment [7] can be described thus: qHTS assay to identify small molecule agonists of the estrogen receptor beta (ER-beta) signaling pathway - cell viability counter screen (AID 1259380; active = well fitted curve in the direction sought with a large enough effect in the repeat runs; an effect the other way counts as inactive or inconclusive; note: nearly all actives have a fitted effect of over 30% in size; note: potency is the fitted concentration of half-maximal effect). A digest of the protocol: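 Steps: plate ER-beta-UAS-bla HEK293T cells, rest 6 hr; add compounds in DMSO; incubate 16 hr at 37C, 5% CO2; add FRET substrate 2 hr; add CellTiter-Glo, wait 30 min at room temperature; read luminescence.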

The target in experiment [8] is Androgen receptor (Homo sapiens) (UniProt P10275). Description: qHTS assay to identify small molecule agonists of the androgen receptor (AR) signaling pathway in the presence of an antagonist (AID 1259381). Note: nearly all actives have a fitted effect of over 15% in size. In short, it runs like this:
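Reporter-gene luminescence from MDA-kb2 cells exposed 16hr at 37C (0% CO2) to 15-point compound titrations with 3.0uM final nilutamide as AR antagonist.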

In experiment [9] the target is Estrogen receptor beta (Homo sapiens) (UniProt Q92731). Description: qHTS assay to identify small molecule agonists of the estrogen receptor beta (ER-beta) signaling pathway (AID 1259377; active = well fitted activation curve with a large enough effect in the signal ratio in the repeat runs, not every such curve was filed as active; the % refers to the signal ratio). A digest of the protocol:
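qHTS in ER-beta-UAS-bla HEK293T cells: 6 hr settling, then 16 hr compound at 37C, then LiveBLAzer substrate 2 h at RT before fluorescence reading.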

Sequence of Androgen receptor (Homo sapiens) (P10275 whole entry, looked up): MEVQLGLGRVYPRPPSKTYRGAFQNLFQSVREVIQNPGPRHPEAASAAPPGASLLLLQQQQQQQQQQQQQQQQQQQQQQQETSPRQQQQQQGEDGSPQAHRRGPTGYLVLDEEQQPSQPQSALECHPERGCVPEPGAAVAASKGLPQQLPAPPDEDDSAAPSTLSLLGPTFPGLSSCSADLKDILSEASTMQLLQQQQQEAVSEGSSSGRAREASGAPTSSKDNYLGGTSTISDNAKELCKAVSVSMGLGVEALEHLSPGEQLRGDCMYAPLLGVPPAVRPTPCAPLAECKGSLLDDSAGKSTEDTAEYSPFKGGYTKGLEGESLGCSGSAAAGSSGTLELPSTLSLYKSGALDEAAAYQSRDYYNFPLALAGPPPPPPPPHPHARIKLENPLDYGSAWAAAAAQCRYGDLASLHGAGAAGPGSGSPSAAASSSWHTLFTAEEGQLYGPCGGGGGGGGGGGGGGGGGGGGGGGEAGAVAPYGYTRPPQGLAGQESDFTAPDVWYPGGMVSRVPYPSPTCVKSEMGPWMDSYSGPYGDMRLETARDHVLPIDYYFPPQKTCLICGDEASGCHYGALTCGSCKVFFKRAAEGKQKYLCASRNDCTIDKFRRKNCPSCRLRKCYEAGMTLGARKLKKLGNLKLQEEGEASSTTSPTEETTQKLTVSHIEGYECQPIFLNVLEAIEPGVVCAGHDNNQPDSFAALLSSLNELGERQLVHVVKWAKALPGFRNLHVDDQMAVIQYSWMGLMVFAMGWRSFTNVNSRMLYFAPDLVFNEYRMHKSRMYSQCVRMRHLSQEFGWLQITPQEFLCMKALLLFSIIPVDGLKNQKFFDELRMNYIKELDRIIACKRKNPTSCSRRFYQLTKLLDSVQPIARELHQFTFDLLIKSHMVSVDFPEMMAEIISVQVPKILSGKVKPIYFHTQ
Sequence of Estrogen receptor beta (Homo sapiens) (Q92731 whole entry, looked up): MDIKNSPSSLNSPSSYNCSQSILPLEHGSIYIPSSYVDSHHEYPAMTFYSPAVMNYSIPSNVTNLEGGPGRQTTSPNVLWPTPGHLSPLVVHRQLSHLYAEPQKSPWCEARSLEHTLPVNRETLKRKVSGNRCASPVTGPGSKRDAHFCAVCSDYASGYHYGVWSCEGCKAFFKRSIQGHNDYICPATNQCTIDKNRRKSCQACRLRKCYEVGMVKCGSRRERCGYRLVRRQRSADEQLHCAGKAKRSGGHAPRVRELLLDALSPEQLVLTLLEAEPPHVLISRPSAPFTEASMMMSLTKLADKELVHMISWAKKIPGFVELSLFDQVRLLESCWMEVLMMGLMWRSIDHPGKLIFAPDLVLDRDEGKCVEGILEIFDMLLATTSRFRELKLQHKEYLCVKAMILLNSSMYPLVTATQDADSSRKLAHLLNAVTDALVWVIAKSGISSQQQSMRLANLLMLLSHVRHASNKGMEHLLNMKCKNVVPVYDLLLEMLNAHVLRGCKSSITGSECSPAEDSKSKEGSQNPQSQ

Consider `CCCCCCCCCCCC[N+](C)(C)CCCS(=O)(=O)[O-]`, for which the Potency result in experiment [1], in experiment [2], in [3], in experiment [4] and in experiment [5] was “inactive” in each case. Moreover, in experiment [6], the call was inactive.
As for `N#C[C@@H]1C[C@@H]2C[C@@H]2N1C(=O)[C@@H](N)C12CC3CC(CC(O)(C3)C1)C2`, the Potency result in experiment [1], in [2], in experiment [3], in experiment [4] and in experiment [5] was “inactive” in each case. The result in [6] was inactive.
`CN1Cc2cc(C(=O)N3CCC(C4CCNCC4)CC3)ccc2N[C@@H](CC(=O)O)C1=O`: the Potency entry in [1], in [2], in experiment [3], in experiment [7], in experiment [4] and in [5] was “inactive” each time.
For `O=C(C(=O)c1ccccc1)c1ccccc1`, the Potency entry in [1], in [2], in experiment [3], in [7] and in [4] was “inactive” throughout.
As for `COc1cc2[nH]c(=O)[nH]c(=O)c2cc1OC`, the Potency entry in [1], in experiment [2], in experiment [3], in [7], in experiment [4] and in [5] was “inactive” in each case. The compound was called inactive in experiment [6].
As for `OCC1CC=CCC1` (centres undefined), the Potency entry in [1], in [2], in experiment [3], in experiment [8] and in experiment [4] was “inactive” in each case. Also, in experiment [6], the compound was called inactive.
In the case of `Nc1ccc(S(=O)(=O)O)c(N)c1`, the Potency entry in experiment [1], in experiment [2], in [3], in [7], in [4] and in experiment [5] was “inactive” in each case. For the same compound, the compound was classed as inactive in experiment [6].
For `CCC(C)(O)CCC=C(C)C` (centres undefined), the Potency result in experiment [1], in [2], in [3], in experiment [7], in experiment [4] and in experiment [5] was “inactive” each time. Besides, the compound was classed as inactive in [6].
Turning to `CC1=CC(O)CC(C)(C)C1` (centres undefined), the Potency entry in experiment [1], in [2], in experiment [3], in experiment [7], in [4] and in experiment [5] was “inactive” in each case. The outcome in experiment [6] was inactive.
Consider `CC(COc1ccc(C(C)(C)C)cc1)OS(=O)OCCCl` (centres undefined), for which the Potency entry in experiment [1], in experiment [4] and in experiment [5] was “inactive” throughout. In addition, the Potency in experiment [2] was 1.94 µM (active).
Turning to `C=CCNc1nc(NCC=C)nc(N2CCN(C(c3ccc(F)cc3)c3ccc(F)cc3)CC2)n1`, the Potency result in experiment [1], in experiment [2], in [8], in [4] and in experiment [5] was “inactive” throughout. Moreover, the result in [6] was inactive.
As for `COCC(O)CO` (centres undefined), the Potency result in experiment [1], in experiment [2], in experiment [3], in experiment [7], in [4] and in experiment [5] was “inactive” throughout. Also, the outcome in [6] was inactive.
With `C[C@@H]1C[C@H]2[C@@H]3CCC4=CC(=O)C=C[C@]4(C)[C@@]3(F)[C@@H](O)C[C@]2(C)[C@@]1(O)C(=O)CO`, the Potency entry in [1], in experiment [3], in experiment [7] and in experiment [4] was “inactive” in each case. Also, the Potency in experiment [2] is 0.492 µM (active).
As to `CN1CCN(CCCN2c3ccccc3Sc3ccc(S(=O)(=O)N(C)C)cc32)CC1`, the Potency result in experiment [1] and in experiment [3] was “inactive” in each case. Further, the Potency in experiment [2] is 13.3 µM (active); in experiment [7] it was 23.7 µM (active); in experiment [4], 23.7 µM (active). In [6], the call was inactive.
On to `O=C(NCCCN1CCOCC1)c1ccc(Cl)cc1`, for which the Potency result in [1], in experiment [2], in experiment [3], in experiment [7], in [4] and in experiment [5] was “inactive” each time. Besides, in experiment [6], the result was inactive.
Take `C=CC(C)(C)CC(=O)OC`: the Potency entry in experiment [1] and in [4] was “inactive” in each case. Besides, the Potency in experiment [2] was 27.4 µM (active); in [7], 5.46 µM (active). Also, the call in experiment [6] was inactive.
With `CC(C)CCCC(=O)O`, the Potency result in [1], in [2], in [3], in experiment [8], in [4] and in [5] was “inactive” each time.
On to `CCCc1c(OCCCOc2ccc(OCC(=O)O)cc2)ccc(C(C)=O)c1O`, for which the Potency result in [1], in [2], in [3], in experiment [8] and in experiment [5] was “inactive” in each case.
`CCCCCCOC(=O)CCCCCCCC(=O)OCCCCCC`: the Potency result in experiment [1], in experiment [2], in experiment [3], in experiment [7] and in [4] was “inactive” throughout. Besides, in experiment [6], the result was inactive.
Turning to `OC/C(Br)=C(\Br)CO`, the Potency entry in experiment [1], in experiment [2], in experiment [3], in experiment [7], in experiment [4] and in experiment [5] was “inactive” in each case. For the same compound, the compound was classed as inactive in experiment [6].
Regarding `O=C(O)c1c(O)c(-c2ccccc2)nc2ccccc12`, the Potency entry in [1], in experiment [2], in [3], in [8] and in experiment [5] was “inactive” throughout. For the same compound, the result in experiment [6] was inactive.
Take `C[N+]1(C)CCC(=C(c2ccccc2)c2ccccc2)CC1`: the Potency entry in experiment [1], in [2], in experiment [3], in [7] and in [4] was “inactive” throughout. The call in experiment [6] was inactive.
In the case of `CC1=CC(=O)CC(C)(C)C1(O)/C=C/C(C)=C\C(=O)O` (centres undefined), the Potency result in experiment [1], in experiment [2], in experiment [3] and in experiment [4] was “inactive” in each case. Moreover, the compound was called inactive in experiment [6].
Take `COc1cc2ncnc(Nc3ccc(F)c(Cl)c3)c2cc1OCCCN1CCOCC1`: the Potency entry in experiment [1], in experiment [8] and in [5] was “inactive” throughout. The Potency in [2] is 15 µM (active); in [7], 6.68 µM (active). Moreover, in [6], the outcome was inactive.
As to `Nc1ccc(Cl)cc1[N+](=O)[O-]`, the Potency entry in [1], in [2], in experiment [7], in experiment [8], in [4] and in experiment [5] was “inactive” each time. The compound was classed as inactive in experiment [6].
`CC(C)C(=O)O`: the Potency result in [1], in [2], in [3], in experiment [4] and in experiment [5] was “inactive” each time.
With `O=S(=O)(c1ccccc1)c1ccc(Cl)cc1`, the Potency entry in experiment [1], in [2], in [3], in [7], in [4] and in experiment [5] was “inactive” in each case. In experiment [6], the call was inactive.
For the compound `CCOC(=O)c1ccccc1OC`, the Potency result in [1], in [2], in experiment [3], in experiment [7] and in [4] was “inactive” in each case. The compound was classed as inactive in experiment [6].
Consider `CC(C)(C)C(=O)C(Oc1ccc(Cl)cc1)n1ccnc1` (centres undefined), for which the Potency entry in experiment [1], in experiment [2], in experiment [3], in experiment [4] and in [5] was “inactive” in each case. Moreover, in experiment [7], the Potency was 1.19 µM (active).
`Cc1cc(S(=O)(=O)O)ccc1N=Nc1c(O)ccc2ccccc12`: the Potency entry in [1], in [2] and in [4] was “inactive” in each case. The Potency in experiment [3] is 30.6 µM (active). Also, the outcome in [6] was inactive.
Take `CCCCCCCC/C=C\CCCCCCCC(=O)OC(CO)CO`: the Potency result in experiment [1] and in experiment [9] was “inactive” each time.
As to `CC1C2CC(CC2C2CCCC(O)C2)C1(C)C` (centres undefined), the Potency result in experiment [1], in experiment [2] and in [3] was “inactive” in each case. Besides, in [6], the call was inactive.
For the compound `CCCCCCCCCCOS(=O)(=O)O`, the Potency entry in experiment [1], in experiment [2], in experiment [3], in [4] and in [5] was “inactive” throughout. Besides, in experiment [6], the call was inactive.
For the compound `O=C(N/N=C/c1ccc([N+](=O)[O-])o1)c1ccc(O)cc1`, the Potency entry in experiment [1], in experiment [8], in [4] and in experiment [5] was “inactive” each time. For the same compound, the Potency in [2] and in experiment [3] was 11.9 µM (active) throughout. The result in experiment [6] was inactive.
